KB-V1 MDR tox = qHTS assay for MDR1-selective chemotherapeutics: Primary screen using the drug-selected MDR subline cells KB-V1; KB-V1 MDR cells viability, CellTiter-Glo, 72 h; Potency, µM (top dose mostly 46.1 µM), hits mostly cytotoxic; 3.4% of 400,000 active; also: nearly all actives have a fitted effect of over 60% in size
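qHTS viability screen in drug-selected KB-V1 MDR cells: 72 h compound treatment at 37 degrees C, ATP luminescence end point.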
KB-3-1 cytotox = qHTS assay for MDR1-selective chemotherapeutics: Primary screen using the parental adenocarcinoma cell KB-3-1; KB-3-1 viability, CellTiter-Glo ATP luminescence, 72 h; Potency, µM (top dose mostly 46.1 µM), most hits filed as cytotoxic; 1.4% of 400,000 active; AID 1347075, 2019; also: nearly all actives have a fitted effect of over 60% in size
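Using CellTiter-Glo luminescence, growth of non-resistant KB-3-1 adenocarcinoma cells is assessed 72 h after pin-tool compound addition at 37 °C. Normalized responses across the concentration series yield fitted curves.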
SW480 rerep = A quantitative high throughput screen for small molecules that induce DNA re-replication in SW480 colon adenocarcinoma cells; SW480 DNA re-replication, Hoechst DNA content imaging, 48 h; 1.8% of 340,000 active; AID 624297, 2012; Potency, µM (doses to about 46.1 µM), hits mostly activators; also: nearly all actives have a fitted effect of over 55% in size
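SW480 cells exposed to compounds for 48 hr at 37 C, 5% CO2, then Hoechst-stained 40 min. Nuclear DNA content imaged by fluorescence scanning (405 nm excitation, 500-530 nm emission); re-replication scored as increased high-intensity nuclei.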
VP16 counter = VP16 counterscreen qHTS for inhibitors of ROR gamma transcriptional activity | Drosophila S2 Gal4-VP16 UAS-luciferase, luminescence, 20 h | Potency, µM (series often up to 53.6 µM), hits mostly inhibitors | 3.5% of 310,000 active;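 also: Gal4-VP16 expression switched on by copper sulfate through the metallothionein promoter; nearly all actives have a fitted effect of over 50% in size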
RORg inh = qHTS for inhibitors of ROR gamma transcriptional activity; Nuclear receptor ROR-gamma (Mus musculus), P51450; Drosophila S2 Gal4-RORgamma UAS-luciferase reporter, 20 h; Potency, µM (top dose mostly 53.6 µM), most hits filed as inhibitors; 5.4% of 310,000 active; AID 2551, 2010; also: nearly all actives have a fitted effect of over 60% in size
Target sequence (P51450 whole entry, looked up, the tested form may be a part): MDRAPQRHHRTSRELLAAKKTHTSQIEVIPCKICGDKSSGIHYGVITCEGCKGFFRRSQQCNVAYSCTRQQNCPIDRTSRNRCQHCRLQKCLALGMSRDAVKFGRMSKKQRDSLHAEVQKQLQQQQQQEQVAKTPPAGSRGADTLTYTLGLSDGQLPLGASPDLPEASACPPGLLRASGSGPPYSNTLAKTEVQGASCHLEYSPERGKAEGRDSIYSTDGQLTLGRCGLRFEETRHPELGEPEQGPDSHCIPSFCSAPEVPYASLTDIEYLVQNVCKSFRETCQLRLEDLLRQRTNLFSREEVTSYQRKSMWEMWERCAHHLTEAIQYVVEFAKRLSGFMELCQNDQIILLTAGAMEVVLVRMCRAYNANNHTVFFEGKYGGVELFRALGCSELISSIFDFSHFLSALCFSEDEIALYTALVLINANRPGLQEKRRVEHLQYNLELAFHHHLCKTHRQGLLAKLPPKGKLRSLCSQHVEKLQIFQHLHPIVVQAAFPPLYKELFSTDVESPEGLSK
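Compounds are pin-transferred onto Drosophila Schneider cells expressing a copper-inducible Gal4–ROR gamma transactivation domain fusion. After 1 hr, copper sulfate is added to 700 uM final; luciferase is read 20 hr later.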
MCF10A rerep = A quantitative high throughput screen for small molecules that induce DNA re-replication in MCF 10a normal breast cells; MCF 10A DNA re-replication, Hoechst nuclear intensity, 48 h; Potency, µM (titrated, usually from 46.1 µM), hits mostly activators; 2.9% of 350,000 active; AID 624296, 2012; also: nearly all actives have a fitted effect of over 50% in size
Large screens that a line does not name were inactive; ! = repeats disagree. Shown are actives, neighbours in structure and some others; about 10% of the full set was active somewhere. Calls follow the shape of the dose curve; as a rule, active = well fitted curve in the direction sought with a large enough effect; inconclusive = small, poorly fitted or top-dose-only effect, or another doubt; inactive = no such curve, though single readings can be large; an effect the other way counts as inactive or inconclusive.

COc1ccc(CC(=O)NCC(c2ccc(OC)cc2)N(C)C)cc1 (centres undefined)	SW480 rerep inconclusive, MCF10A rerep 3.3µM
Cc1noc(C)c1-c1cncnc1-n1ccnc1	none (no result: KB-V1 MDR tox, KB-3-1 cytotox, SW480 rerep, MCF10A rerep)
CC(C)CN1CC2(CCN(S(=O)(=O)c3ccccc3)CC2)C1	none (no result: KB-V1 MDR tox, KB-3-1 cytotox, SW480 rerep, MCF10A rerep)
O=C(NC1CCCCC1)C(c1ccco1)N(CCc1ccccc1)C(=O)C(F)(F)F (centres undefined)	KB-V1 MDR tox 7.3µM, KB-3-1 cytotox inconclusive
COCCn1cnc2cc(C)c(C)cc21	RORg inh inconclusive
CC(C)COc1ccc(C(=O)CCN2CCCCC2)cc1	KB-3-1 cytotox 15µM, SW480 rerep inconclusive, VP16 counter 11µM, RORg inh 7.1µM, MCF10A rerep 12µM
Cc1cccc(N2CCN(C(=O)C3CCC(CNS(=O)(=O)c4ccc(Br)s4)CC3)CC2)c1C (centres undefined)	none (no result: SW480 rerep, VP16 counter, RORg inh, MCF10A rerep)
Nc1nc(CN2CCN(Cc3ccccc3)CC2)nc(N2CCCc3ccccc32)n1	KB-V1 MDR tox inconclusive, RORg inh 10µM
COc1cccc(C(NC(C)=O)c2nc(-c3cccs3)cs2)c1 (centres undefined)	none (no result: SW480 rerep, VP16 counter, RORg inh, MCF10A rerep)
Cn1cc(C(=O)c2ccccc2)cc1-c1nc2ccccc2n1C	KB-V1 MDR tox inconclusive
CCOC(=O)c1c(-c2cccc([N+](=O)[O-])c2)csc1NC(=O)C1CC1	VP16 counter inconclusive, RORg inh inconclusive, MCF10A rerep inconclusive
Cc1occc1C(=O)NNC(=O)c1ccccc1Br	none
Cc1ccccc1N1CCN(CC(=O)Nc2ccccc2C(=O)NC2CC2)CC1	none (no result: VP16 counter, RORg inh)
CCn1cc(C(=O)N(C)c2ccc(C(C)C)cc2)c2cc(OC)c(OC)cc2c1=O	none (no result: SW480 rerep, VP16 counter, RORg inh, MCF10A rerep)
On1onc2c3cc(-c4ccccc4)nc3ccc21	KB-V1 MDR tox 15µM, SW480 rerep 7.3µM, VP16 counter 10µM, RORg inh 7.9µM, MCF10A rerep 8.2µM
COc1ccc(C(=O)NNC(=O)c2ccc(C(C)(C)C)cc2)cc1	KB-V1 MDR tox inconclusive
O=C(N/N=C/c1ccccc1F)c1cccc(NC(=O)c2ccccc2Cl)c1	MCF10A rerep inconclusive
CN(Cc1ccccc1)CC(O)COc1ccc(CNCCc2cccnc2)cc1 (centres undefined)	none
Cc1[nH]c2ccccc2c1/C=N/Nc1ccccc1[N+](=O)[O-]	KB-V1 MDR tox inconclusive, KB-3-1 cytotox inconclusive, RORg inh inconclusive
COc1cc(C=C(c2nc3ccccc3s2)c2nc3ccccc3s2)cc(OC)c1O	KB-V1 MDR tox inconclusive, SW480 rerep inconclusive, MCF10A rerep inconclusive
Nc1c(C(=O)NCc2ccc(Cl)cc2)sc2nc3c(c(C(F)(F)F)c12)CCC3	KB-V1 MDR tox 15µM, SW480 rerep inconclusive
Nc1cc(N)nc(SCCOc2ccccc2F)n1	KB-V1 MDR tox 23µM
COc1ccc(/C(C)=N/N2C(C)CCCC2C)c(OC)c1 (centres undefined)	VP16 counter inconclusive, RORg inh 13µM
CCCC[C@@H]1Cc2[nH][nH]c(=O)c2[C@H](c2ccc(C(C)C)cc2)O1	none (no result: SW480 rerep, VP16 counter, RORg inh, MCF10A rerep)
COc1ccc(-c2c(C#N)c(N)nc3c2CCC3)cc1	KB-V1 MDR tox inconclusive, SW480 rerep 21µM, MCF10A rerep 2.9µM
COc1ccc(-n2nc3c(N4CCC(C(=O)NCCc5ccccc5)CC4)nnc(C)c3c2C)cc1	KB-V1 MDR tox inconclusive (no result: SW480 rerep, VP16 counter, RORg inh, MCF10A rerep)
Cc1ccc(OCc2n[nH]c(=S)n2-c2ccccc2)cc1C	VP16 counter inconclusive, RORg inh 2µM
COc1ccccc1-c1cc(C(F)(F)F)nc(S(=O)(=O)CCCC(=O)Nc2cc(C)on2)n1	KB-V1 MDR tox inconclusive, KB-3-1 cytotox inconclusive, SW480 rerep 16µM, VP16 counter 7.9µM, RORg inh 11µM, MCF10A rerep 21µM
CCc1ccc(C(=O)Nc2ccc(OC)c(S(=O)(=O)N3CCCCC3)c2)cc1	KB-3-1 cytotox inconclusive (no result: VP16 counter, RORg inh)

Screening results as filed in PubChem.
